Drawing on PubChem BioAssay (EPA / NIEHS), this text covers outcome and AC50 for six molecules.

Experiment [1] is described as follows: ATG_Hpa5_TRANS: Attagene TRANS-FACTORIAL HepG2 Assay for human GAL4-Hpa5 Hepatocyte Transcription Factor Basal Promoter (AID 2282975; active = hit-call score of the fitted dose curve at least 0.9, where 1 is the maximum). The settings on record: HepG2 Attagene GAL4-Hpa5 transcription reporter. Put shortly:
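Basal-promoter GAL4 background control within the HepG2 trans-factorial panel of transiently transfected reporter units. Reporter mRNA is measured 24 h after dosing by RT-PCR and capillary electrophoresis, fitted for gain of signal versus DMSO.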

Experiment [2] has as its target Oxysterols receptor LXR-alpha (Homo sapiens) (UniProt Q13133). Nature of the experiment: ATG_LXRa_TRANS: Attagene TRANS-FACTORIAL HepG2 Assay for human Liver X Receptor alpha (LXRa) (AID 2282980; active = hit-call score of the fitted dose curve at least 0.9, where 1 is the maximum). As to conditions: HepG2 Attagene TRANS reporter, LXRa transactivation. The gist of the method: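 Chemical-induced reporter mRNA measured by RT-PCR with fluorescent labelling and capillary electrophoresis after 24 h dosing of transiently transfected HepG2 cells expressing exogenous NR-Gal4 chimeras; increases scored against DMSO baseline.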

For experiment [3], the target named is Oxysterols receptor LXR-beta (Homo sapiens) (UniProt P55055). Nature of the experiment: ATG_LXRb_TRANS: Attagene TRANS-FACTORIAL HepG2 Assay for human Liver X Receptor beta (LXRb) (AID 2282981; active = hit-call score of the fitted dose curve at least 0.9, where 1 is the maximum). The settings on record: HepG2 Attagene TRANS GAL4-LXRb reporter, mRNA. The gist of the method:
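HepG2 cells transiently transfected with GAL4-UAS reporter units for chimeric NR-Gal4 proteins, dosed for 24 h. Reporter transcripts measured by RT-PCR and capillary electrophoresis; gain-of-signal fitting relative to DMSO.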

The target in experiment [4] is Hepatocyte nuclear factor 4-alpha (Homo sapiens) (UniProt P41235). The experiment in a line: ATG_HNF4a_TRANS: Attagene TRANS-FACTORIAL HepG2 Assay for human Hepatocyte Nuclear Factor 4 alpha (HNF4a) (AID 2282982; active = hit-call score of the fitted dose curve at least 0.9, where 1 is the maximum). As to conditions: HepG2 HNF4a transactivation reporter, mRNA readout. The gist of the method: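 HepG2 cells transiently transfected with HNF4a-Gal4 chimera and GAL4-UAS reporter units, dosed for 24 h. Reporter mRNA measured by RT-PCR, fluorescent primer extension and capillary electrophoresis; gain-of-signal fitted relative to DMSO.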

Experiment [5] in a line: ATG_M_32_TRANS: Attagene TRANS-FACTORIAL HepG2 Assay for M32 Transcription Factor (Internal Marker) (AID 2282984; active = hit-call score of the fitted dose curve at least 0.9, where 1 is the maximum). As to conditions: HepG2 Attagene TRANS M32 internal marker reporter. Put shortly: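 HepG2 cells transiently transfected with GAL4-UAS reporter units, dosed for 24 hours. Reporter mRNA quantified by RT-PCR, 6-FAM labelling, HpaI digestion and capillary electrophoresis; internal-marker signal fitted upward relative to DMSO.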

Experiment [6] has as its target Nuclear receptor subfamily 4 group A member 2 (Homo sapiens) (UniProt P43354). The experiment in a line: ATG_NURR1_TRANS: Attagene TRANS-FACTORIAL HepG2 Assay for human Nuclear Receptor Related Protein 1 (NURR1) (AID 2282985; active = hit-call score of the fitted dose curve at least 0.9, where 1 is the maximum). The settings on record: HepG2 Attagene TRANS reporter, mRNA readout. Put shortly: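 HepG2 cells transiently transfected with NURR1-Gal4 chimera and GAL4-UAS reporter units; after 24 hr compound exposure, reporter mRNA quantified by RT-PCR and capillary electrophoresis; gain of signal fitted against DMSO.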

The target in experiment [7] is Transcriptional activator Myb (Homo sapiens) (UniProt P10242). The experiment in a line: ATG_Myb_CIS: Attagene CIS-FACTORIAL HepG2 Assay for human Myeloblastosis (Myb) Proto-Oncogene Transcription Factor (AID 2282986). The settings on record: HepG2 Attagene CIS-FACTORIAL Myb reporter transcription; actives raise or lower the signal. The gist of the method:
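Endogenous transcription factor activity at a Myb-responsive cis element is reported in human liver HepG2 cells after 24 h chemical treatment. Reporter mRNA is detected by RT-PCR and capillary electrophoresis fluorescence, with DMSO as baseline.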

The target in experiment [8] is Nuclear respiratory factor 1 (Homo sapiens) (UniProt Q16656). Nature of the experiment: ATG_NRF1_CIS: Attagene CIS-FACTORIAL HepG2 Assay for human Nuclear Respiratory Factor 1 (NRF1) Orphan Gene (AID 2282987). The settings on record: HepG2 NRF1 cis-element reporter, Attagene multiplex; actives raise or lower the signal. Put shortly:
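Human hepatoma HepG2 cells carrying transfected promoter-regulated reporter units were incubated with test chemicals for 24 h. Reporter transcripts were measured by RT-PCR plus capillary electrophoresis, and endpoints derived by bidirectional fitting with DMSO as baseline.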

Experiment [9] in a line: ATG_NFI_CIS: Attagene CIS-FACTORIAL HepG2 Assay for human Nuclear Factor I (NFI) (AID 2282989). The settings on record: HepG2 cis-regulatory reporter, NFI response element transcription; actives raise or lower the signal. The gist of the method:
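Transfected HepG2 liver cells, exposed 24 h, supplied total RNA for oligo(dT) reverse transcription and reporter-specific PCR. Labelled, HpaI-cut fragments were sized by capillary electrophoresis; DMSO set the baseline for bidirectional fitting.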

Experiment [10] concerns the target Myc proto-oncogene protein (Homo sapiens) (UniProt P01106). The experiment in a line: ATG_Myc_CIS: Attagene CIS-FACTORIAL HepG2 Assay for human Myelocytomatosis (Myc) Proto-Oncogene Transcription Factor (AID 2282990). As to conditions: HepG2, Attagene cis-reporter transcription factor activity; actives raise or lower the signal. Put shortly:
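Fluorescence intensity of reporter-specific cDNA fragments, separated by capillary electrophoresis, gives the signal. Transfected HepG2 cells carrying cis-promoter reporter constructs are incubated with compound for 24 h; DMSO serves as baseline.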

The nature of experiment [11]: ATG_NRF2_ARE_CIS: Attagene CIS-FACTORIAL HepG2 Assay for human Nuclear Factor Erythroid 2 Related Factor 2 (NFR2) response to Antioxidant Response Elements (ARE) (AID 2282992).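 As to AC50: reporter mRNA level measured by RT-PCR and capillary electrophoresis fluorescence.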 The settings on record: HepG2 Attagene ARE/NRF2 reporter, transcription factor activity; actives raise or lower the signal. The gist of the method:
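HepG2 cells transiently transfected with multiplexed cis-regulated reporter transcription units measure endogenous transcription factor activity. Reporter mRNA at 24 h is quantified by RT-PCR, fluorescent labelling and capillary electrophoresis, with bidirectional fitting relative to DMSO.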

Experiment [12] can be described thus: ATG_Oct_MLP_CIS: Attagene CIS-FACTORIAL HepG2 Assay for human Octamer-Binding Transcription Factor (Oct) (AID 2282993). As to conditions: HepG2 Attagene cis-factorial Oct reporter, mRNA; actives raise or lower the signal. Put shortly: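 Using HepG2 cells bearing transfected cis-reporter constructs, mRNA induction was read after 24 h by fluorescent RT-PCR and capillary electrophoresis, with DMSO defining baseline for gain- or loss-of-signal fits.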

For experiment [13], the target named is Cellular tumor antigen p53 (Homo sapiens) (UniProt P04637). The experiment in a line: ATG_p53_CIS: Attagene CIS-FACTORIAL HepG2 Assay for human p53 Transcription Factor (AID 2282994). The settings on record: HepG2 p53 cis-element reporter, Attagene mRNA; actives raise or lower the signal. The gist of the method: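 HepG2 cells transiently transfected with multiplexed cis-regulated reporter transcription units read endogenous TF activity. After 24 h compound exposure, reporter mRNA was quantified by RT-PCR, fluorescent labelling, HpaI digestion and capillary electrophoresis; bidirectional fits versus DMSO baseline.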

The nature of experiment [14]: BSK_3C_TissueFactor: BioMAP Diversity Plus: 3C Assay for Tissue Factor Biomarker Activity (AID 2282997). The settings on record: BioMAP 3C HUVEC, tissue factor biomarker readout; actives raise or lower the signal. Put shortly:
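Dosing of human umbilical vein endothelial cells preceded a 24 h incubation. Tissue Factor was then read by ELISA, with increases and decreases both scored relative to DMSO controls.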

Experiment [15] can be described thus: BSK_3C_uPAR: BioMAP Diversity Plus: 3C Assay for Urokinase-type plasminogen activator receptor (uPAR) Biomarker Activity (AID 2282998). As to conditions: BioMAP 3C HUVEC, uPAR biomarker ELISA; actives raise or lower the signal. Put shortly: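 In this endothelial cell-based assay, human umbilical vein primary cells were treated with chemicals and harvested at 24 h. uPAR was quantified using ELISA, with gains or losses fitted relative to DMSO controls.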

Experiment [16] in a line: BSK_3C_VCAM1: BioMAP Diversity Plus: 3C Assay for Vascular cell adhesion molecule 1 (VCAM1) Biomarker Activity (AID 2282999). As to conditions: BioMAP 3C HUVEC, VCAM1 ELISA, cytokine-stimulated; actives raise or lower the signal. Put shortly: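 Human umbilical vein endothelial cells (3C system), biomarker read by ELISA 24 h after dosing; bidirectional fit against DMSO baseline. Cytotoxicity tracked by SRB total-protein staining in parallel cultures at biomarker time.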

Experiment [17] is described as follows: ATG_NF_kB_CIS: Attagene CIS-FACTORIAL HepG2 Assay for human Nuclear Factor Kappa B (NF-kB) (AID 2282991). The settings on record: HepG2 Attagene cis-factorial NF-kB reporter mRNA; actives raise or lower the signal. The gist of the method:
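Multiplexed cis-reporter assay in transiently transfected HepG2. 24 h treatment; RNA isolated, RT-PCR, labelled fragments resolved by CE. DMSO baseline.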

The target of experiment [18] is Bile acid receptor (Homo sapiens) (UniProt Q96RI1). The experiment in a line: ATG_FXR_TRANS: Attagene TRANS-FACTORIAL HepG2 Assay for Farnesoid X Receptor (FXR) (AID 2282979; active = hit-call score of the fitted dose curve at least 0.9, where 1 is the maximum;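 also: hits raise reporter mRNA above DMSO so AC50 marks FXR activation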). As to conditions: HepG2 Attagene TRANS FXR-GAL4 reporter transcription. The gist of the method:
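Reporter transcripts from transfected HepG2 cells were measured 24 h after dosing, using RT-PCR with capillary electrophoresis of 6-FAM-labelled fragments. The read-out reflects activity of exogenous FXR-Gal4 chimera on GAL4-UAS units, with induction relative to DMSO.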

In experiment [19] the target is Glucocorticoid receptor (Homo sapiens) (UniProt P04150). Nature of the experiment: ATG_GR_TRANS: Attagene TRANS-FACTORIAL HepG2 Assay for human Glucocorticoid Receptor (GR) (AID 2282978; active = hit-call score of the fitted dose curve at least 0.9, where 1 is the maximum;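 also: activators score as hits since higher reporter transcript over DMSO is fitted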). The settings on record: HepG2 Attagene TRANS GR reporter, mRNA transcription. The gist of the method: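 Multiplexed TRANS reporter system, HepG2; 24 h exposure; RNA → oligo(dT) RT → reporter-specific PCR → 6-FAM primer extension → HpaI cut → CE fluorescence. Gain-of-signal vs DMSO.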

Records with an inconclusive call do not appear. Active and inactive are the calls of the source. The calls were made as follows, unless noted: active = hit-call score of the fitted dose curve at least 0.9, where 1 is the maximum; inactive = score below 0.9.

Sequence of Nuclear respiratory factor 1 (Homo sapiens) (Q16656 whole entry, looked up): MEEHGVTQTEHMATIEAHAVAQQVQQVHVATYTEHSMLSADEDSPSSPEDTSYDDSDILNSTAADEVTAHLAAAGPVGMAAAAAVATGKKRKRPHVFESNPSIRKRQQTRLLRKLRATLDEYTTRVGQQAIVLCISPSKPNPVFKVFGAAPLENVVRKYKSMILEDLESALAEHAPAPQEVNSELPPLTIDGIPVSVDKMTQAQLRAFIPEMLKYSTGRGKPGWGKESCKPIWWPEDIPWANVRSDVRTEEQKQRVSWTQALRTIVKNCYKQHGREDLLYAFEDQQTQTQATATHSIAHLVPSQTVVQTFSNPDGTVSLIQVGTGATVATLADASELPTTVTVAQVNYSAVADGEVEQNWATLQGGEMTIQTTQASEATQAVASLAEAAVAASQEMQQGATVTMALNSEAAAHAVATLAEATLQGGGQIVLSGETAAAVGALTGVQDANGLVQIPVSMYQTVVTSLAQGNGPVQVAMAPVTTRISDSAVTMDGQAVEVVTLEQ
Sequence of Transcriptional activator Myb (Homo sapiens) (P10242 whole entry, looked up): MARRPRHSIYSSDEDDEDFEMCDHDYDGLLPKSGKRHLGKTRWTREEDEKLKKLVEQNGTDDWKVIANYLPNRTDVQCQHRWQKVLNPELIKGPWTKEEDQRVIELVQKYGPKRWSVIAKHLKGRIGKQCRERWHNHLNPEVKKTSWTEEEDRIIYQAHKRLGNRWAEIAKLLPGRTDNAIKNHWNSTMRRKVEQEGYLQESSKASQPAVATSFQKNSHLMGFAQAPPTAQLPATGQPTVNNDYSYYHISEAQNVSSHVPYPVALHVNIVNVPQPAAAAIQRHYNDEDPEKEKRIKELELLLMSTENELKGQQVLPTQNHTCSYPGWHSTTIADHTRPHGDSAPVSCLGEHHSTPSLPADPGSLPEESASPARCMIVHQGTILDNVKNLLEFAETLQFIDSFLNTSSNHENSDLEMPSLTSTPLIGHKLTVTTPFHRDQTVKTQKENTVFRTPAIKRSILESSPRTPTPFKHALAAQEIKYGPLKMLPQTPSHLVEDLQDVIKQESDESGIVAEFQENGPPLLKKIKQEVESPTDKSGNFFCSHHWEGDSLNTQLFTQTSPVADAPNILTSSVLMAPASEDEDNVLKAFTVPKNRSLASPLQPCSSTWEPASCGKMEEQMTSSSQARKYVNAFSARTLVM
Sequence of Oxysterols receptor LXR-alpha (Homo sapiens) (Q13133 whole entry, looked up, the tested form may be a part): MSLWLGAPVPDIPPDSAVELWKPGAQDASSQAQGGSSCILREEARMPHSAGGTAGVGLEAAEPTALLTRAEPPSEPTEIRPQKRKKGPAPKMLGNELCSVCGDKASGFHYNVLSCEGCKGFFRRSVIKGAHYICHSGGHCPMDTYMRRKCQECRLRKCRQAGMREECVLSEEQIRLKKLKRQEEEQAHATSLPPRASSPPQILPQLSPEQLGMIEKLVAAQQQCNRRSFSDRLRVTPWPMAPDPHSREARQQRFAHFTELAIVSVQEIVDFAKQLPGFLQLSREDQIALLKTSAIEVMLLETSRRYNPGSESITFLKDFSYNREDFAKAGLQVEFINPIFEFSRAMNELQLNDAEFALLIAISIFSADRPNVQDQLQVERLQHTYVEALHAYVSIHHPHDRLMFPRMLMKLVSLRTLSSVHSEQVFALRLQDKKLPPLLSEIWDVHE
Sequence of Myc proto-oncogene protein (Homo sapiens) (P01106 whole entry, looked up, the tested form may be a part): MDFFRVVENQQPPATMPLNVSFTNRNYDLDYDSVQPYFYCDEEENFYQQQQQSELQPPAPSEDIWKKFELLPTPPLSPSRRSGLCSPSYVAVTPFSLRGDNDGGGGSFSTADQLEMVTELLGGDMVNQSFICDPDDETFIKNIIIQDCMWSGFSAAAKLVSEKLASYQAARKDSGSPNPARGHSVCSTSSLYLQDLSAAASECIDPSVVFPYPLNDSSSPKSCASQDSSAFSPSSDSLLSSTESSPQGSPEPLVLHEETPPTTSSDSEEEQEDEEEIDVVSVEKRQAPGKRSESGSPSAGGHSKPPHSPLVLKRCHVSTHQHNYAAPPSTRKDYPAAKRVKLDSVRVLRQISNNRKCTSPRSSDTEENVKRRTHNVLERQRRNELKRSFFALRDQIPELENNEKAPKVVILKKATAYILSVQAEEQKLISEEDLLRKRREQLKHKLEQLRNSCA
Sequence of Cellular tumor antigen p53 (Homo sapiens) (P04637 whole entry, looked up): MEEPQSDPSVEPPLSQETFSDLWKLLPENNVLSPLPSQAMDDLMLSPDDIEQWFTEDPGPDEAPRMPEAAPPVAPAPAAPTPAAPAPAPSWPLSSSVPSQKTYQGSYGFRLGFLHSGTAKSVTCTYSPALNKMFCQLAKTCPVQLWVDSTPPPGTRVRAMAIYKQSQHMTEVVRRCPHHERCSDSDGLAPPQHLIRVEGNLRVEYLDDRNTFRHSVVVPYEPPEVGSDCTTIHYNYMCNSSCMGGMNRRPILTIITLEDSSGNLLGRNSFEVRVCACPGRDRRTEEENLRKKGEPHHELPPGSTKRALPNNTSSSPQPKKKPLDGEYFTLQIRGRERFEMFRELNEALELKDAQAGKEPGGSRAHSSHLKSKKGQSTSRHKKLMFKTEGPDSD
Sequence of Hepatocyte nuclear factor 4-alpha (Homo sapiens) (P41235 whole entry, looked up, the tested form may be a part): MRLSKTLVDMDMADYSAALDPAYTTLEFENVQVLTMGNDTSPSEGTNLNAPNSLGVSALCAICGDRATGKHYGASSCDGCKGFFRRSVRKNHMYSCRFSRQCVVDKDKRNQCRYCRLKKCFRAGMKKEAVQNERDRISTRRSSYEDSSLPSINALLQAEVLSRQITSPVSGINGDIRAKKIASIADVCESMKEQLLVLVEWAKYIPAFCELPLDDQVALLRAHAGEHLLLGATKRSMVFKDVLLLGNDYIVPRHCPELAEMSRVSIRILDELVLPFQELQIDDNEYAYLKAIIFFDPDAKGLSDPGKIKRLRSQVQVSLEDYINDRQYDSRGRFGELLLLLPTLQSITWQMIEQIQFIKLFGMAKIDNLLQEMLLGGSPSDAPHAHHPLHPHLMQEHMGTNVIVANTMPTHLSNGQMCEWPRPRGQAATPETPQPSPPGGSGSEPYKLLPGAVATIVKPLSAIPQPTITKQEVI
Sequence of Oxysterols receptor LXR-beta (Homo sapiens) (P55055 whole entry, looked up, the tested form may be a part): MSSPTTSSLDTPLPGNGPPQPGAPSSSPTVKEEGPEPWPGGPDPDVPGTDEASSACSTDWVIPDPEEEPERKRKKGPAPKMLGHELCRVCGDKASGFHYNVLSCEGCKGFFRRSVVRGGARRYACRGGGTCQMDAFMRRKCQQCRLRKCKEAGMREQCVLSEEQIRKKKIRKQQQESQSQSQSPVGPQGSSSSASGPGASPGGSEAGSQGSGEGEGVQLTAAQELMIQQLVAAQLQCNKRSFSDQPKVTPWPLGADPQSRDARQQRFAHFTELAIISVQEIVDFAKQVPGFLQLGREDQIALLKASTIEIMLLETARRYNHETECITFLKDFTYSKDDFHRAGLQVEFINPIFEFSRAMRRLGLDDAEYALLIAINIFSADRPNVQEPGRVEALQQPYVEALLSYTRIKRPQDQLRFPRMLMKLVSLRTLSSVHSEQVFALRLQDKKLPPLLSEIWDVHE
Sequence of Nuclear receptor subfamily 4 group A member 2 (Homo sapiens) (P43354 whole entry, looked up, the tested form may be a part): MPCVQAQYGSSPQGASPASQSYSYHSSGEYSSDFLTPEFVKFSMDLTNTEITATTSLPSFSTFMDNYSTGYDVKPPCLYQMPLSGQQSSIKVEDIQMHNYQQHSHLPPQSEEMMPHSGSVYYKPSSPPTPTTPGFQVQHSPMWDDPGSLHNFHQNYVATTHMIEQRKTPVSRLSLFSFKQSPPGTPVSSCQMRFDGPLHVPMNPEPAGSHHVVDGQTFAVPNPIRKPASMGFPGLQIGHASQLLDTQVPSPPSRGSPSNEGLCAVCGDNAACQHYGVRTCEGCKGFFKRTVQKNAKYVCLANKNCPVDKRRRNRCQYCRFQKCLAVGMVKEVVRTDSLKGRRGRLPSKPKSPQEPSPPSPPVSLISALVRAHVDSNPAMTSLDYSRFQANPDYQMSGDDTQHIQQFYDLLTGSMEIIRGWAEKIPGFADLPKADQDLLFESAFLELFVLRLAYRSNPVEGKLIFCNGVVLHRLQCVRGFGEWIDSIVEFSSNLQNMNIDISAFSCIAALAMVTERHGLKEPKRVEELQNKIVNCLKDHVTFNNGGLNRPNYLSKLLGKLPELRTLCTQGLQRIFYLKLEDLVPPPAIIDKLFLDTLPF
Sequence of Bile acid receptor (Homo sapiens) (Q96RI1 whole entry, looked up, the tested form may be a part): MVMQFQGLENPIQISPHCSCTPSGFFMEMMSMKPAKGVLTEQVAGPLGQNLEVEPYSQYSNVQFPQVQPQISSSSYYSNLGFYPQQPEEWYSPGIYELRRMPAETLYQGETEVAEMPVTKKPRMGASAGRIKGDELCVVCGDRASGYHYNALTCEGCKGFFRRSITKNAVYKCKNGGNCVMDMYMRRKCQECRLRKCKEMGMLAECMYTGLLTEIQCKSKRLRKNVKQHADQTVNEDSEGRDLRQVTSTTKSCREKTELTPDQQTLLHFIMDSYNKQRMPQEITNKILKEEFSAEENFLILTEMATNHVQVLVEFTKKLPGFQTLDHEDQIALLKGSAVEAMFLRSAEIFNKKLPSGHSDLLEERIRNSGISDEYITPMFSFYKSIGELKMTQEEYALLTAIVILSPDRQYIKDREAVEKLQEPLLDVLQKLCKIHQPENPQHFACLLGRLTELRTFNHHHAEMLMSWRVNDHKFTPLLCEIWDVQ

With `CCN(CC)C(=O)C(C)Oc1cccc2ccccc12` (stereo not given), the result in [1], in experiment [2], in [3], in experiment [4], in [5] and in experiment [6] was inactive. The molecule was called inactive in [7], in [8], in experiment [9], in [10], in experiment [13] and in experiment [14]. The result in [15] and in [16] was inactive. Also, the AC50 was 0.485 µM (active) in experiment [11] and 4.2 µM (active) in experiment [12].
On to `CCNC(=O)NC(=O)C(C#N)=NOC`, for which the call in experiment [3], in experiment [4], in [6], in experiment [7], in experiment [8] and in experiment [9] was inactive. Moreover, the outcome in [10], in [11], in [12], in [14], in [15] and in experiment [16] was inactive.
Take `COC(=O)NS(=O)(=O)c1ccc(N)cc1`: the result in [3], in experiment [7], in experiment [8], in [9], in [10] and in experiment [17] was inactive. The molecule was called inactive in [11], in experiment [12], in experiment [13], in experiment [14], in experiment [15] and in [16].
For `COC(=O)c1c(C(F)F)nc(C(F)(F)F)c(C2=NCCS2)c1CC(C)C`, the molecule was classed as inactive in experiment [1], in [2], in experiment [3], in experiment [4], in experiment [6] and in [7]. The call in experiment [8], in experiment [9], in experiment [10], in experiment [17], in experiment [13] and in experiment [14] was inactive. Moreover, the result in experiment [16] was inactive. The AC50 in experiment [11] was 2.14 µM (active); in experiment [12], 9.92 µM (active); in experiment [15], 33.4 µM (active).
As for `CNC(=O)Oc1cccc2ccccc12`, the outcome in experiment [18], in experiment [2], in experiment [3], in experiment [6], in experiment [7] and in experiment [8] was inactive. Also, the outcome in [10], in experiment [17], in [13], in experiment [14], in experiment [15] and in experiment [16] was inactive. In addition, the AC50 in experiment [9] was 74.5 µM (active); in experiment [11] it was 15.6 µM (active); in experiment [12], 50 µM (active).
As for `Nc1c(Cl)c(F)nc(OCC(=O)O)c1Cl`, the call in [19], in experiment [3], in experiment [6], in [7], in experiment [8] and in experiment [9] was inactive. Further, the outcome in experiment [10], in experiment [17], in [11], in experiment [12], in experiment [13] and in [14] was inactive. Further, the result in experiment [15] and in experiment [16] was inactive.
